Source: PubChem BioAssay (NCATS)
Unmarked numbers belong to inactive results. Results filed as inconclusive are left out. Where a call stands in place of a potency, no number is given. Calls of active or inactive are those of the source. Unless noted, calls follow the shape of the dose curve; as a rule, active = well fitted curve in the direction sought with a large enough effect; inconclusive = small, poorly fitted or top-dose-only effect, or another doubt; inactive = no such curve, though single readings can be large; an effect the other way counts as inactive or inconclusive.

Experiments:
[1] = target: phosphoglycerate mutase (Leishmania major) (UniProt Q4Q090); assay: qHTS Validation Assay to Find Inhibitors of Phosphoglycerate Mutase (AID 504548); conditions: Potency: inhibition qHTS; also: potency is read from the fitted curve at half-maximal effect
Method in brief: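 Inhibition of L. major PGAM was assessed by Kinase-GloPlus luminescence following a 45-minute room-temperature reaction with enzyme at 1.25nM final.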

[2] = target: Ubiquitin carboxyl-terminal hydrolase 1 (Homo sapiens) (UniProt O94782); assay: Inhibitors of USP1/UAF1: Pilot qHTS (AID 504865); also: nearly all actives have a fitted effect of over 35% in size; also: potency is read from the fitted curve at half-maximal effect
Method in brief: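 In 50mM HEPES pH 7.8 containing 0.5mM EDTA, 1mM TCEP, 0.1 mg/ml BSA and 0.01% Tween-20, 1nM USP1/UAF1 is exposed to compound for 15 min, then Ub-Rho (150nM final) is added and fluorescence is read over time.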

[3] = qHTS for Inhibitors of ATXN expression: Validation (AID 588378); also: nearly all actives have a fitted effect of over 75% in size; also: potency is read from the fitted curve at half-maximal effect
Method in brief: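 Compounds were pinned onto attached HEK293 cells carrying an ATXN2-firefly luciferase construct and incubated 24 hrs at 37 degrees C. Each well then received a fluorescent viability reagent followed by luciferase substrate for end-point luminescence.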

[4] = target: Peptidyl-prolyl cis-trans isomerase NIMA-interacting 1 (Homo sapiens) (UniProt Q13526); assay: qHTS Validation Assay to Find Inhibitors of Pin1 (AID 504536; active = well fitted inhibition curve with a large enough effect in the polarisation, with a control signal flat, not every such curve was filed as active; the % refers to the polarisation; also: potency is read from the fitted curve at half-maximal effect)
Method in brief: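 Fluorescence polarization competition: compounds (titration) displace HiFluor-488-labeled Pin1-1b peptide from Pin1 (0.3 uM final) in pH 7.5 HEPES buffer with DTT, 10 min at room temperature; %Activity normalized to no-enzyme wells, curves fitted.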

[5] = target: Phosphoglycerate kinase, glycosomal (Trypanosoma brucei brucei) (UniProt P07378); assay: qHTS Validation Assay to Find Inhibitors of Phosphoglycerate Kinase (AID 504547)
Method in brief: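 Inhibition of the enzyme is judged by a Kinase-Glo Plus luminescent signal following a one-hour incubation at room temperature. Because 1,3-BPG is unstable, it is made in situ by GAPDH at 100nM final; no-PGK wells define the baseline.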

[6] = qHTS for Inhibitors of ATXN expression: Validation of Cytotoxic Assay (AID 588349); also: potency is read from the fitted curve at half-maximal effect
Method in brief: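 Read-out: ATP-based luminescence (CellTiter Glo) reflecting viability of HEK293 cells after 72 hr incubation at 37 degrees C with a concentration series of each compound.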

[7] = qHTS for Inhibitors of Cell Surface uPA Generation: Validation Assay (AID 493164)
Method in brief: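 RAW 264.7 cells (4000/well) were plated overnight, then exposed for 18 h at 37 C, 5% CO2 to compounds in a 7-point 1:5 titration (2.45 nM–38.3 uM final). Intracellular ATP was read by ATP-Lite luminescence.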

[8] = target: Galactokinase (Homo sapiens) (UniProt P51570); assay: qHTS Validation Assay for Inhibitors of Human Galactokinase (GALK) (AID 493189)
Method in brief: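 5 nM GALK / 100 uM galactose / 35 uM ATP, 20 mM HEPES pH8.0, 5 mM MgCl2, 60 mM NaCl, 1 mM DTT, 0.01% BSA (final). RT 1 h; Kinase-Glo Plus luminescence.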

[9] = Validation screen for small molecules that induce DNA re-replication in SW480 colon adenocarcinoma cells (AID 504364)
Method in brief: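 250 cells/well; compound pinned in; 48 hr, 37 C, 5% CO2; Hoechst added, 40 min; nuclear fluorescence imaged, 405 ex / 500-530 em; re-replication scored as increase in high-intensity nuclei.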

[10] = target: DNA dC->dU-editing enzyme APOBEC-3G (Homo sapiens) (UniProt Q9HC16); assay: qHTS for inhibitors of Vif-A3G interactions: Validation (AID 588379); also: potency is read from the fitted curve at half-maximal effect
Method in brief: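 HeLa cells stably expressing Vif and A3G-eYFP, 700 cells/well, incubated overnight at 37 deg C, then exposed to compound overnight at 37 deg C. Inhibition of Vif-mediated degradation read as increased yellow fluorescence (Ex 488/Em 500-530) by laser-scanning cytometry.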

[11] = target: Estrogen receptor (Homo sapiens) (UniProt P03372); assay: qHTS assay for small molecule agonists of estrogen receptor alpha signaling (AID 588514; calls by dose curve; also: nearly all actives have a fitted effect of over 70% in size)
Method in brief: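 Cells were plated at 5000/well, incubated 4 hrs at 37 C, dosed with compound titration series, incubated 18 hrs at 37 C, loaded with CCF4 dye for 2 hrs at RT, then fluorescence was read.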

[12] = target: Bile acid receptor (Homo sapiens) (UniProt Q96RI1); assay: qHTS assay for small molecule antagonists of farnesoid X receptor signaling (AID 588526; calls by dose curve)
Method in brief: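 Beta-lactamase reporter antagonist mode: HEK293T FXR-UAS-bla cells, titrated compound, CDCA stimulation, 16 h 37 C, CCF4 dye 2 h RT. Data normalized to CDCA 50 uM and DMSO; Hill-fit IC50.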

[13] = target: Glucocorticoid receptor (Homo sapiens) (UniProt P04150); assay: qHTS assay for small molecule agonists of glucocorticoid receptor signaling (AID 588532; active = well fitted curve in the direction sought with a large enough effect in the signal ratio, with a control signal flat; the % refers to the signal ratio); conditions: HeLa MMTV-bla, beta-lactamase ratio, agonist, 18 h; stronger effect = higher value; percent of dexamethasone control, DMSO zero
Method in brief: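 Using MMTV-bla HeLa cells in medium with 1% stripped FBS and 25 mM HEPES, compounds were titrated and incubated overnight-length (18 h). Beta-lactamase cleavage of CCF4 was quantified by dual-emission fluorescence.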

phosphoglycerate mutase (Leishmania major), sequence (Q4Q090 1-553): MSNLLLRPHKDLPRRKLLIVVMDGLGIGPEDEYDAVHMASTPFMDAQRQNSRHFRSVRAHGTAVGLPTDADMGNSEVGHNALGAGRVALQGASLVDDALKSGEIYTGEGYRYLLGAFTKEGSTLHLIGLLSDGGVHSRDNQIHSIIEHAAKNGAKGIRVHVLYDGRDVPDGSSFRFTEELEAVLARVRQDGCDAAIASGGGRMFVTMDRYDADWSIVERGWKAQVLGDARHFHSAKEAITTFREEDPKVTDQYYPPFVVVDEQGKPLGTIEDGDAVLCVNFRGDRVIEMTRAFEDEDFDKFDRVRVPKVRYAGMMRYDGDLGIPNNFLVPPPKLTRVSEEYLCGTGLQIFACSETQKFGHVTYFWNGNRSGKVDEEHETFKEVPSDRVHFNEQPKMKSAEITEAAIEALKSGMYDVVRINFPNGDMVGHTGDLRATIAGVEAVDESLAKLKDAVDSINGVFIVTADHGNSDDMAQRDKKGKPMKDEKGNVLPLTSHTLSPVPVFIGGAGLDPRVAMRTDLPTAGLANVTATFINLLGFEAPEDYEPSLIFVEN
Phosphoglycerate kinase, glycosomal (Trypanosoma brucei brucei), sequence (P07378 whole entry, looked up): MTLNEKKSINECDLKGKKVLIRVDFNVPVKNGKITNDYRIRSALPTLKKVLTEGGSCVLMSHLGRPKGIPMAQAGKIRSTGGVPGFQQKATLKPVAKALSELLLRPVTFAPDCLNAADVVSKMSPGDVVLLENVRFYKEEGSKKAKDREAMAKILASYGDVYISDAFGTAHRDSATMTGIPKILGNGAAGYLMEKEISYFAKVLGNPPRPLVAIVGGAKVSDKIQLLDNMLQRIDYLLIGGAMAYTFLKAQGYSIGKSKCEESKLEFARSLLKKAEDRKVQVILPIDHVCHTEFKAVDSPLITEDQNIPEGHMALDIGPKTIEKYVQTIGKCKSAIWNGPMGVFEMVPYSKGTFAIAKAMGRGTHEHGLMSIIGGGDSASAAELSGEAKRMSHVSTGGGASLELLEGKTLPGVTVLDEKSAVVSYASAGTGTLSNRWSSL
Galactokinase (Homo sapiens), sequence (P51570 whole entry, looked up): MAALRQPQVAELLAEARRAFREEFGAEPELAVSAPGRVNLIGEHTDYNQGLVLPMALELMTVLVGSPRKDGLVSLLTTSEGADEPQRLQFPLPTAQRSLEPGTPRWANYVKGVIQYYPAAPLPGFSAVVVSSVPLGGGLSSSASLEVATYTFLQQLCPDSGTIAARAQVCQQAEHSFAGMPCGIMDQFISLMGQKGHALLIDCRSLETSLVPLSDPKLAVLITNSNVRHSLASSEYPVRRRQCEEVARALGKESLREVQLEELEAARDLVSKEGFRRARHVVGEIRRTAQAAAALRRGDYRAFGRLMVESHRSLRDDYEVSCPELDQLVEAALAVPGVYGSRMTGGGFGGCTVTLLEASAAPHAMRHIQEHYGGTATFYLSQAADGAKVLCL
Ubiquitin carboxyl-terminal hydrolase 1 (Homo sapiens), sequence (O94782 whole entry, looked up): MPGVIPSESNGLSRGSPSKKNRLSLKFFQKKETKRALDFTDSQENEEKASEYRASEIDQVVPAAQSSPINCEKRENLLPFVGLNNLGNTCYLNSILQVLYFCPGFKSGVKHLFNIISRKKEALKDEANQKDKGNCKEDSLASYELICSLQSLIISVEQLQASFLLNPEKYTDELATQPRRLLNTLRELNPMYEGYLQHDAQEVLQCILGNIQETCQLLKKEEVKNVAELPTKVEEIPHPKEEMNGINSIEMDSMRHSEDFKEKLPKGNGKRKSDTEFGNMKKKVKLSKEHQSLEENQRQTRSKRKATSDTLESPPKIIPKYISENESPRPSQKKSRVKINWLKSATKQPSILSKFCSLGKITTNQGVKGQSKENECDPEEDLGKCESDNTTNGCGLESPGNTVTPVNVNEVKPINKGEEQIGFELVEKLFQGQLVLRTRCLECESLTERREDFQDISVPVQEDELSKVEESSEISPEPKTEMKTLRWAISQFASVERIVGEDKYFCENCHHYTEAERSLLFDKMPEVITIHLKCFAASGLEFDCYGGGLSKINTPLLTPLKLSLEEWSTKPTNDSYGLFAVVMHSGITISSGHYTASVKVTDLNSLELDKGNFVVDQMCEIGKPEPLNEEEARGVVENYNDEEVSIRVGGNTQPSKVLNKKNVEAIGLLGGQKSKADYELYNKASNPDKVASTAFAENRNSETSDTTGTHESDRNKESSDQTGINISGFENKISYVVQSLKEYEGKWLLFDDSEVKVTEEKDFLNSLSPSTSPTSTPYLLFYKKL
Peptidyl-prolyl cis-trans isomerase NIMA-interacting 1 (Homo sapiens), sequence (Q13526 whole entry, looked up): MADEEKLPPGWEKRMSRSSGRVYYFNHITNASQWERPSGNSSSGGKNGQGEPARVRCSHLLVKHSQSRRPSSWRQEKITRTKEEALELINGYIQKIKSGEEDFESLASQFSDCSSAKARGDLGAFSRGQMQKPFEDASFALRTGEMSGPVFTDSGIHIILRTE
DNA dC->dU-editing enzyme APOBEC-3G (Homo sapiens), sequence (Q9HC16 whole entry, looked up): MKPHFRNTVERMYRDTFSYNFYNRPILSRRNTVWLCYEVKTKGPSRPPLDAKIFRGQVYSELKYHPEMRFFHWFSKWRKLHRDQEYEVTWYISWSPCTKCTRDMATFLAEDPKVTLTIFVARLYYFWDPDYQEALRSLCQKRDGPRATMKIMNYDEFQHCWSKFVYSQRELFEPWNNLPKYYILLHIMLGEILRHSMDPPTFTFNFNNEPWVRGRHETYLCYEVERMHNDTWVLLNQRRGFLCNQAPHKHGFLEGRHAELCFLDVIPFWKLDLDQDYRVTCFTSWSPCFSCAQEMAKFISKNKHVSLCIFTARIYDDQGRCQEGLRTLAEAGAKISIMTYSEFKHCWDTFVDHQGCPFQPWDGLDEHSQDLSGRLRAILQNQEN
Estrogen receptor (Homo sapiens), sequence (P03372 whole entry, looked up): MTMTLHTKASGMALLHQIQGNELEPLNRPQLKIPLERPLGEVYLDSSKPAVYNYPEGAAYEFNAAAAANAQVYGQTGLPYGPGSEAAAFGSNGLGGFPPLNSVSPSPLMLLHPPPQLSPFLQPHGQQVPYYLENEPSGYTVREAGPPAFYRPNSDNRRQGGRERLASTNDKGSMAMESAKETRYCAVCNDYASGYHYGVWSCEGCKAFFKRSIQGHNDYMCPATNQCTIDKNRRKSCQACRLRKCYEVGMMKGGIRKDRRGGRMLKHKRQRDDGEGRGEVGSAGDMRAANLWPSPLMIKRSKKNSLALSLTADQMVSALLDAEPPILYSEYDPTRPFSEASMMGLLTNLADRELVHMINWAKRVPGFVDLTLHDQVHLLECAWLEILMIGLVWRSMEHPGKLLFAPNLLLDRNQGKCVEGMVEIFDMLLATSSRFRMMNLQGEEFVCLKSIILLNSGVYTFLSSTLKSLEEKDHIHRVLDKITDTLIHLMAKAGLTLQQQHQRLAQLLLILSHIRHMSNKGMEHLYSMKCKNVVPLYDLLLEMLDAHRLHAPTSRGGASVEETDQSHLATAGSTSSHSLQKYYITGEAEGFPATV
Glucocorticoid receptor (Homo sapiens), sequence (P04150 whole entry, looked up): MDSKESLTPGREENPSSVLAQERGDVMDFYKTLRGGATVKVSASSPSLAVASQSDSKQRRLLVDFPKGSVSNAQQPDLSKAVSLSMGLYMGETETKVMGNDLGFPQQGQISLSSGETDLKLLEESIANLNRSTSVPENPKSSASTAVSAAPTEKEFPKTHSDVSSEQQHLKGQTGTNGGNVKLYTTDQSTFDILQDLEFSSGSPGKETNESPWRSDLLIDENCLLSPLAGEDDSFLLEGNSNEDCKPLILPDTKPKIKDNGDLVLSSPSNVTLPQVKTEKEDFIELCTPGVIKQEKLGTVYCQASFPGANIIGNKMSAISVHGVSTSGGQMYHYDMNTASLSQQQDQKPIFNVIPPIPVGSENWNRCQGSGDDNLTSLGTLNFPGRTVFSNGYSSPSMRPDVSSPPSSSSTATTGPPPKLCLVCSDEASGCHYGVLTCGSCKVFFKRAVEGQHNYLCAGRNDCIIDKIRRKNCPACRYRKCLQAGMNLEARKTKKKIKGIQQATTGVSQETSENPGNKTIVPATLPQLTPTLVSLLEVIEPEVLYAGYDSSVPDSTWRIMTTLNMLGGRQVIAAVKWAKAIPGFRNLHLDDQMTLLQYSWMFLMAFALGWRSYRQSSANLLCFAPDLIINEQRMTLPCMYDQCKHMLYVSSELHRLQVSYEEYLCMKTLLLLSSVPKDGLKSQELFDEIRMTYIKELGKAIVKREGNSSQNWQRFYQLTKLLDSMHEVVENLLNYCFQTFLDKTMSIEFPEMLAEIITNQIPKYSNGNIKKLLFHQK
Bile acid receptor (Homo sapiens), sequence (Q96RI1 whole entry, looked up): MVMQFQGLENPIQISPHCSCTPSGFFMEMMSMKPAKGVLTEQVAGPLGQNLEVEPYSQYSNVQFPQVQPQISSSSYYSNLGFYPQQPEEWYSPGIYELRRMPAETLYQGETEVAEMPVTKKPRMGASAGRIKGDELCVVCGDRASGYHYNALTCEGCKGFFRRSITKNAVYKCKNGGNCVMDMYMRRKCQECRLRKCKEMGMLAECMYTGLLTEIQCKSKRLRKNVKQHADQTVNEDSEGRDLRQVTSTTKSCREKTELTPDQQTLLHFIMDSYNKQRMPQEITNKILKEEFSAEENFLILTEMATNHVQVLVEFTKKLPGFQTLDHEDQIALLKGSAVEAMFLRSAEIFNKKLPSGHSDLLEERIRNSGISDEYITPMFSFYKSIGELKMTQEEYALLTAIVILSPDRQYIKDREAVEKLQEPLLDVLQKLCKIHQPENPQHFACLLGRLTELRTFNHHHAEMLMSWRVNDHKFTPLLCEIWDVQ

Q: Which Potency [1] does the source give for `CC[n+]1c(/C=C/C=C2/N(C)c3ccccc3C2(C)C)sc2ccccc21` here?
A: The Potency was 19 µM (active).

Q: And the Potency [2]?
A: The Potency was 31.6 µM (active).

Q: And the Potency [3]?
A: The Potency was 0.891 µM (active).

Q: For `O=c1onc2cnc3ccccc3n12`, which Potency [4] is on record?
A: Its Potency is “inactive”.

Q: What about the Potency [5] of the same compound?
A: Its Potency is “inactive”.

Q: What about the Potency [1] of the same compound?
A: Its Potency is “inactive”.

Q: And the Potency [2]?
A: Its Potency is “inactive”.

Q: What about the Potency [6] of the same compound?
A: The Potency was “inactive”.

Q: And the Potency [3]?
A: Its Potency is “inactive”.

Q: Which outcome [7] does the source give for `C/C(=C\c1ccc(C(=O)O)cc1)c1ccc2c(c1)C(C)(C)CCC2(C)C` here?
A: Its outcome is “inactive”.

Q: What about the Potency [8] of the same compound?
A: The Potency was “inactive”.

Q: What about the Potency [9] of the same compound?
A: The Potency was “inactive”.

Q: And the Potency [5]?
A: The Potency was “inactive”.

Q: What about the Potency [1] of the same compound?
A: Its Potency is “inactive”.

Q: What about the Potency [2] of the same compound?
A: Its Potency is 31.6 µM (active).

Q: What about the Potency [6] of the same compound?
A: The Potency was “inactive”.

Q: What about the Potency [3] of the same compound?
A: Its Potency is “inactive”.

Q: What about the Potency [10] of the same compound?
A: Its Potency is “inactive”.

Q: What about the Potency [11] of the same compound?
A: Its Potency is “inactive”.

Q: And the outcome [12]?
A: Its outcome is “inactive”.

Q: What about the activation [13] of the same compound?
A: Its activation is -4.65%.

Q: For `COc1cc([C@@H]2c3cc4c(cc3[C@H](O)C3COC(=O)[C@@H]32)OCO4)cc(OC)c1OC` (some centres undefined), which Potency [8] is on record?
A: Its Potency is “inactive”.

Q: And the Potency [4]?
A: The Potency was “inactive”.

Q: And the Potency [5]?
A: Its Potency is “inactive”.

Q: And the Potency [1]?
A: The Potency was “inactive”.

Q: And the Potency [3]?
A: Its Potency is “inactive”.

Q: Which outcome [7] does the source give for `Brc1c(Br)c(Br)c2[nH]cnc2c1Br` here?
A: The outcome was “inactive”.

Q: What about the Potency [4] of the same compound?
A: Its Potency is “inactive”.

Q: And the Potency [2]?
A: Its Potency is “inactive”.

Q: Which Potency [8] does the source give for `CCCCCCCC/C=C\CCCCCCCC(=O)NCCc1ccc(O)c(O)c1` here?
A: Its Potency is “inactive”.

Q: And the Potency [9]?
A: The Potency was “inactive”.

Q: What about the Potency [4] of the same compound?
A: The Potency was “inactive”.

Q: And the Potency [5]?
A: Its Potency is “inactive”.

Q: And the Potency [1]?
A: The Potency was “inactive”.

Q: And the Potency [6]?
A: The Potency was 31.6 µM (active).

Q: And the Potency [3]?
A: The Potency was 20 µM (active).

Q: For `CCCCOC(=O)NS(=O)(=O)c1sc(CC(C)C)cc1-c1ccc(Cn2c(CC)nc3c(C)cc(C)nc32)cc1`, which outcome [7] is on record?
A: Its outcome is “inactive”.

Q: What about the Potency [4] of the same compound?
A: Its Potency is “inactive”.

Q: And the Potency [5]?
A: Its Potency is “inactive”.

Q: What about the Potency [2] of the same compound?
A: The Potency was 56.2 µM (active).

Q: For `CCCCCCN(CCCCCC)C(=O)Cc1c(-c2ccc(F)cc2)[nH]c2ccccc12`, which outcome [7] is on record?
A: The outcome was “inactive”.

Q: And the Potency [8]?
A: Its Potency is “inactive”.

Q: And the Potency [4]?
A: Its Potency is “inactive”.

Q: And the Potency [5]?
A: The Potency was “inactive”.

Q: What about the Potency [1] of the same compound?
A: The Potency was “inactive”.

Q: And the Potency [6]?
A: Its Potency is “inactive”.

Q: And the Potency [3]?
A: The Potency was “inactive”.

Q: And the Potency [10]?
A: Its Potency is “inactive”.

Q: Which results are given for `N#Cc1cc([N+](=O)[O-])c2sc(C(N)=O)[n+]([O-])c2c1`?
A: outcome [7]: inactive; Potency [4]: inactive; Potency [1]: inactive; Potency [6]: inactive; Potency [3]: inactive

Q: With `N#CC(=C(\N)Sc1ccccc1N)/C(C#N)=C(/N)Sc1ccccc1N` as the compound, how does the outcome [7] read?
A: The outcome was “inactive”.

Q: What about the Potency [8] of the same compound?
A: The Potency was “inactive”.

Q: And the Potency [4]?
A: Its Potency is “inactive”.

Q: And the Potency [5]?
A: Its Potency is “inactive”.

Q: And the Potency [1]?
A: The Potency was “inactive”.

Q: And the Potency [2]?
A: The Potency was “inactive”.

Q: And the Potency [6]?
A: The Potency was “inactive”.

Q: Which outcome [7] does the source give for `CC(C)[C@@H]1CC[C@@H](C)C[C@@H]1P(=O)(c1ccccc1)c1ccccc1` here?
A: Its outcome is “inactive”.

Q: And the Potency [4]?
A: Its Potency is “inactive”.

Q: And the Potency [5]?
A: The Potency was “inactive”.

Q: And the Potency [1]?
A: The Potency was “inactive”.

Q: And the Potency [2]?
A: Its Potency is “inactive”.

Q: And the Potency [6]?
A: Its Potency is “inactive”.

Q: What about the Potency [3] of the same compound?
A: The Potency was “inactive”.

Q: Which outcome [7] does the source give for `COc1cc(/C=C(\C#N)C(=O)Nc2nnc(C(F)(F)F)s2)ccc1OCc1ccc(C(F)(F)F)cc1C(F)(F)F` here?
A: Its outcome is “inactive”.

Q: And the Potency [4]?
A: Its Potency is 23.9 µM (active).

Q: What about the Potency [1] of the same compound?
A: Its Potency is “inactive”.

Q: And the Potency [2]?
A: Its Potency is 50.1 µM (active).

Q: And the Potency [6]?
A: The Potency was “inactive”.

Q: What does the source list for `Nc1ccc2c3c(cccc13)C(=O)NC2=O`?
A: outcome [7]: inactive; Potency [8]: inactive; Potency [9]: inactive; Potency [5]: inactive; Potency [1]: inactive; Potency [2]: 25.1 µM (active); Potency [6]: inactive; Potency [3]: inactive

Q: For `CCCCCCCCCCC(C)(C)C(=O)Nc1c(OC)cc(OC)cc1OC`, which outcome [7] is on record?
A: The outcome was “inactive”.

Q: And the Potency [4]?
A: Its Potency is “inactive”.

Q: And the Potency [5]?
A: The Potency was “inactive”.

Q: And the Potency [1]?
A: The Potency was “inactive”.

Q: And the Potency [2]?
A: The Potency was 44.7 µM (active).

Q: What about the Potency [3] of the same compound?
A: The Potency was “inactive”.

Q: Which outcome [7] does the source give for `CN1CCC2(CCN3CCc4c(oc5ccccc45)C3C2)N(C)C1=O` (centres undefined) here?
A: Its outcome is “inactive”.

Q: What about the Potency [9] of the same compound?
A: Its Potency is “inactive”.

Q: What about the Potency [4] of the same compound?
A: The Potency was “inactive”.

Q: What about the Potency [5] of the same compound?
A: Its Potency is “inactive”.

Q: What about the Potency [1] of the same compound?
A: The Potency was “inactive”.

Q: What about the Potency [2] of the same compound?
A: Its Potency is “inactive”.

Q: And the Potency [6]?
A: Its Potency is “inactive”.

Q: And the Potency [3]?
A: The Potency was “inactive”.

Q: For `O=C1Nc2ccc(I)cc2/C1=C/c1cc(Br)c(O)c(Br)c1`, which outcome [7] is on record?
A: The outcome was “inactive”.

Q: And the Potency [8]?
A: The Potency was “inactive”.

Q: And the Potency [9]?
A: The Potency was “inactive”.

Q: And the Potency [5]?
A: Its Potency is “inactive”.

Q: What about the Potency [1] of the same compound?
A: Its Potency is “inactive”.

Q: And the Potency [2]?
A: Its Potency is 44.7 µM (active).

Q: And the Potency [10]?
A: Its Potency is 4.22 µM (active).

Q: What does the source list for `CC(N)(Cc1ccc(O)cc1)C(=O)O` (centres undefined)?
A: outcome [7]: inactive; Potency [8]: inactive; Potency [9]: inactive; Potency [5]: inactive; Potency [1]: inactive; Potency [2]: inactive; Potency [6]: inactive; Potency [3]: inactive
